Source: PubChem BioAssay (NCATS)
Where “and” joins values, the source holds several entries; their conditions need not be identical. Equal entries are not always repeated. Records with an inconclusive call do not appear. Values without a mark were called inactive. Calls of active or inactive are those of the source. Calls follow the shape of the dose curve; as a rule, active = well fitted cell-killing curve with a large enough effect; inconclusive = small, poorly fitted or top-dose-only effect; inactive = flat fitted curve, though single readings scatter.

Assay: Cellular viability qHTS for adrenocortical cancer (ACC) cell line SW-13 (AID 1963989); also: nearly all actives have a fitted effect of over 65% in size;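 as to activity (max response): cells grown in serum-free medium with ITS supplement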
Conditions: SW-13 ACC cells viability, CellTiter-Glo, 48 h; activity (max response): hits give low values
Description: PI: Naris Nilubol, MD Surgical Oncology Program, National Cancer Institute (NCI) National Institute of Health (NIH), Bethesda, Maryland Adrenocortical cancer (ACC) is a rare malignancy with poor survival outcomes and few treatment options. Currently, mitotane is the only FDA-approved therapy for ACC. Although adjuvant radiation therapy is rarely utilized, it has the potential to improve survival in select cases. Through a quantitative high-throughput drug screen (qHTS), we identified auranofin (AF), a thioredoxin reductase (TXNRD) inhibitor, as a promising candidate drug. This study aims to evaluate whether AF can enhance the efficacy of radiation therapy in the treatment of ACC. Two human ACC cell lines, SW-13 and NCI-H295R, were screened using the National Center for Advancing Translational Sciences (NCATS) Pharmaceutical Collection (NPC) and the Mechanism Interrogation PlatE (MIPE) library (~4,991 compounds). CellTiter-Glo (Cat # G7570, Promega, Madison, WI) was utilized to measure cell viability. Described herein are the results of the corresponding viability assay.
PROTOCOL TABLE (as described by Inglese J, Shamu CE and Guy RK. 2007) SEQUENCE No. (e.g., 1, 2, 3, etc.); […] (e.g., Cells, Incubation, Reagent, etc.); VALUE; DESCRIPTION. 1; Cells; 5 uL; white, solid-bottom, 1536-well tissue-culture treated plates. 2; Time; overnight culture at 37C with 5% CO2. 3; Compounds and control; 23 nL; Kalypsis pin tool (Wako USA) equipped with a 1536-well pin head to transfer to the assay plates. 4; Time; 48 hours; 37C with 5% CO2. 5; Reagent; 4 uL; CellTiter-Glo luminescent substrate mix. 6; Time; 20 min at room temperature. 7; Detection; Luminescence; ViewLux plate reader NOTES (numbers refer to Sequence numbers above) 1. SW13 cells were harvested from a T175 flask and resuspended in ITS-supplemented DMEM serum-free medium at a concentration of 300 000 cells/mL. Then 5 uL of resuspended cells were dispensed into each well of white, solid-bottom, 1536-well tissue-culture-treated plates using a multidrop combi dispenser. The plates were covered with stainless steel gasket lids. 2-3. The plates were cultured overnight at 37C with 5% CO2. Twenty-three nL of compounds (eight selected concentrations from the NPC / MIPE) or positive control (10 mM stock of bortezomib) in DMSO was transferred to each well of the assay plate using a pin tool (Kalypsys, San Diego, CA, USA). The final concentration of the compounds in the 5 uL assay volume ranged from 0.5 nM to 46 uM. 4-6. After 48 hours of incubation at 37C and 5% CO2, 4 uL of CellTilter-Glo luminescent substrate mix (Promega, Madison, WI, USA) was added to each well. Then the plates were incubated for 20 minutes at room temperature. 7. After incubation, luminescence was measured using a ViewLux plate reader (PerkinElmer, Waltham, MA, USA) with a clear filter was used to measure the number of metabolically competent cells. To determine compound activity in the qHTS assay, the titration-response data for each sample was plotted and modeled by a four-parameter logistic fit yielding IC50 and efficacy (maximal response) values. […] REFERENCES: Inglese J, Shamu CE and Guy RK, Reporting data from high throughput screening of small molecule libraries, Nature Chemical Biology, 2007, 3(8): 438-441. doi.org/10.1038/nchembio0807-438.
% is scaled to controls: 0 for no effect and ±100 for the full control effect; potency is read from the fitted curve at half-maximal effect.

SMILES | activity (max response) | Potency
Cc1cc(C(C)(C)C)c(O)c(C)c1CC1=NCCN1 | -5.66% and -4.23% | –
Cc1cc(C)cc(NC(=O)Cc2ccc(OC(C)(C)C(=O)O)cc2)c1 | 8.53% | –
CCc1cc(Cl)c(OC)c(C(=O)NC[C@@H]2CCCN2CC)c1O | -13.7% | –
CC(C)[C@H](O)C(=O)N[C@@H](C)C(=O)N[C@@H]1C(=O)N(C)CCc2ccccc21 | 8.71% | –
CN(C)c1cc(NC(=O)CNC(C)(C)C)c(O)c2c1C[C@H]1C[C@H]3[C@H](N(C)C)C(=O)C(C(N)=O)=C(O)[C@]3(O)C(=O)C1=C2O | -8.31% | –
COC(=O)c1ccc(NC(C)=O)cc1OC | -6.56% | –
Cc1ccc(NC(=O)c2ccc(CN3CCN(C)CC3)cc2)cc1Nc1nc(-c2cccnc2)cs1 | – | 25100 nM (active)
CC1(N)CCN(c2cccnc2NC(=O)c2nc(-c3ncccc3C(F)(F)F)cnc2N)CC1 | – | 17800 nM (active)
CCOC(=O)[C@H](CCc1ccccc1)N[C@@H](C)C(=O)N1C(=O)N(C)C[C@H]1C(=O)O | 5.98% | –
O=C1c2ccccc2CCc2ccccc21 | 4.16% | –
C[C@H]1COCCN1c1cc(C2(S(=O)(=O)C3CC3)CC2)nc(-c2ccc(NC(=S)NCCO)cc2)n1 | – | 316 nM (active)
COc1cc(OC)nc(O[C@H](C(=O)O)C(OC)(c2ccccc2)c2ccccc2)n1 | 12.1% | –
O=C1NC(=O)C(c2c[nH]c3ccccc23)=C1c1c[nH]c2ccccc12 | – | 25100 nM (active)
CCCNC(=O)c1cn2ncnc(Nc3cc(C(=O)NC4CC4)ccc3C)c2c1C | 7.33% | –
COc1ccc(/C=N/NC(=O)c2ccncc2)cc1OC | -2.5% | –
NS(=O)(=O)c1cc2c(cc1Cl)NC(CSCc1ccccc1)=NS2(=O)=O | -2.17% | –
CCc1cccc2c3c([nH]c12)C(CC)(CC(=O)O)OCC3 (stereo not given) | 7.18% | –
CN1CCN(c2ccc(-c3cccc(CN4CCOCC4)c3)cc2NC(=O)c2c[nH]c(=O)cc2C(F)(F)F)CC1 | -3.17% | –
C#C[C@]1(O)CC[C@H]2[C@@H]3CCC4=CC(=O)CC[C@@H]4[C@H]3CC[C@@]21C | 2.7% | –
CC(C)C[C@H](NC(=O)CNC(=O)c1cc(Cl)ccc1Cl)B1OC(=O)CC(CC(=O)O)(C(=O)O)O1 (stereo not given in full) | – | 1410 nM (active)

SMILES | activity (max response) | Potency
CCCCC[C@H](O)/C=C/[C@H]1[C@H](O)CC(=O)[C@@H]1CCCCCCC(=O)O | 1.24% | –
CCOc1cc(/C=C2/C(=O)N(c3ccccc3)N=C2C)cc(Cl)c1OCC(=O)OC | -5.72% | –
Cc1[nH]cnc1CN1CCc2c(c3ccccc3n2C)C1=O | 6.95% | –
COc1cc(OC)c(/C=C/S(=O)(=O)Cc2ccc(OC)c(OP(=O)(O)O)c2)c(OC)c1 | – | 39.8 nM (active)
CS(=O)(=O)c1ccc(-c2cnc(NCc3ccco3)n3cnnc23)cc1 | -12% | –
Nc1nc(N)c2nc(-c3cccc(Cl)c3)c(N)nc2n1 | – | 1260 nM (active)
CC[C@H](C)[C@H](N)C(=O)O | 4.01% | –
Cc1cc(NS(=O)(=O)c2ccc(N)cc2)nc(C)n1 | 9.61% | –
N[C@@H]1CONC1=O | 0.98% and -6.89% | –
COc1cc(Nc2nc3ccccc3nc2NS(=O)(=O)c2ccc(NC(=O)c3ccc(C)c(OC)c3)cc2)cc(OC)c1 | 11.3% | –
COc1cc2nccc(Oc3ccc(NC(=O)NC4CC4)c(Cl)c3)c2cc1C(N)=O | 3.51% | –
CCCCCCCCCCCCCCCCO | 10.1% | –
N#Cc1c(N)nc(N)nc1N[C@H](c1nc2c(F)ccc(Cl)c2c(=O)n1-c1cccnc1)C1CC1 | -22.7% | –
Cc1ccc(C(=O)Nc2ccc(CN3CCN(C)CC3)c(C(F)(F)F)c2)cc1C#Cc1cnc2[nH]ncc2c1 | – | 1780 nM (active)
CCN(CC)CC(=O)Nc1c(C)cccc1C(=O)OC | -5.08% | –
COc1cc(N2CCC(O)CC2)ccc1Nc1cc(Nc2ccccc2S(=O)(=O)C(C)C)c2cc[nH]c2n1 | -1.42% | –
C[C@]1(c2nc3c(C(N)=O)cccc3[nH]2)CCCN1 | 7.65% | –
CCN1CCN(Cc2ccc(NC(=O)Nc3ccc(Oc4cc(NC)ncn4)cc3)cc2C(F)(F)F)CC1 | – | 3980 nM (active)
CN=C(NC#N)NCCSCc1nc[nH]c1C | -4.08% | –
Cc1c(C(N)=O)cc([N+](=O)[O-])cc1[N+](=O)[O-] | -7.83% | –
